Bioassay records deposited in PubChem BioAssay by National Center for Advancing Translational Sciences (NCATS).
An excerpt weighted towards active compounds, which were near 2.7% of everything screened.
A549 viability – A549 cytotoxicity, counter-screen for Nrf2 inhibitors. A549 ARE-Fluc cells, CellTiter-Fluor viability, 18-24 h. actives 0.16% (n = 390,000). Potency, µM (highest dose often 46 µM), for inactives: at the top dose activity change, negative = cytotoxicity, usual class: inhibitors. AID 504648; note: potency is the fitted concentration of half-maximal effect; % is set by controls: 0 for no effect and ±100 for the full control effect
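A549 ARE-Fluc cells in 5% FBS OPTI-MEM, 5000 cells/well, rested 2 h then exposed to compounds in concentration-response for 18-24 h at 37 °C. Viability by CellTiter-Fluor fluorescence (Ex 405/Em 525) after 30 min; luciferase luminescence (BugLite, 15 min, RT) read afterwards.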
Nrf2 inh – blocks Nrf2 signaling; actives 2.1% (n = 360,000); Potency, µM (titrated, usually from 46 µM), without a hit: top-dose activity change, negative = inhibition, most hits filed as inhibitors; AID 504444; A549 ARE-Fluc reporter, luciferase luminescence, 18-24 h; note: potency is the fitted concentration of half-maximal effect; % is set by controls: 0 for no effect and ±100 for the full control effect; nearly all actives have a fitted effect of over 60% in size
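Nrf2 activity is the BugLite luminescence, read 15 min after reagent at room temperature, following CellTiter-Fluor cytotoxicity readout (30 min, 37C). Compound titrations were applied for 18-24 h to 5000 A549 ARE_Fluc cells/well in 5% FBS OPTI-MEM.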
ALOX12 inh – blocks human arachidonate 12S-lipoxygenase; P18054; purified 12hLO, xylenol orange hydroperoxide absorbance; Potency, µM (series often up to 108 µM), inactives show at the top dose activity change, negative = inhibition, usual class: inhibitors; actives 1.1% (n = 580,000); AID 1671190; note: potency is the fitted concentration of half-maximal effect; % is set by controls: 0 for no effect and ±100 for the full control effect
Target sequence (P18054 whole entry, looked up): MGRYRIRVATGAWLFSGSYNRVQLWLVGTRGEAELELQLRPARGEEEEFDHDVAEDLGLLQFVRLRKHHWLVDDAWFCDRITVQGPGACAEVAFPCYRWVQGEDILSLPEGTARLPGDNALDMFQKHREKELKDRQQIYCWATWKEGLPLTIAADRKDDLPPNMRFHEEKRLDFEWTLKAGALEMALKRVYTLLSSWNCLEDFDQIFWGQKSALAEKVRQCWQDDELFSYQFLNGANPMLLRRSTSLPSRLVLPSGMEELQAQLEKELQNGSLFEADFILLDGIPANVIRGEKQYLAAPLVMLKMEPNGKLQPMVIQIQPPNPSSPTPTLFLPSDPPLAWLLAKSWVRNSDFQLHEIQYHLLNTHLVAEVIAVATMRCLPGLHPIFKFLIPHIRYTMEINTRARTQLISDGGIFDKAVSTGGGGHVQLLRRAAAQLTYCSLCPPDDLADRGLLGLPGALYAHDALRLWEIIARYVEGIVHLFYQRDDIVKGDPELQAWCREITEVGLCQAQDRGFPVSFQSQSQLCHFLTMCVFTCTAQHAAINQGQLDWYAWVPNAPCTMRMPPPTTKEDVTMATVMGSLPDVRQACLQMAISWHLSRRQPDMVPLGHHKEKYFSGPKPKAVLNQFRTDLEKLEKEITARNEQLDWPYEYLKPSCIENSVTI
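Hydroperoxide product was detected by ferrous iron/xylenol orange as the 573 to 405 nm absorbance ratio. Arachidonic acid at 40 uM (final) was turned over for 30 min at room temperature by 150 nM human 12hLO, pH 7.0 Hepes buffer, after 15 min compound preincubation.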
Nrf2 ARE act – activators of Nrf2 (ARE) signaling; AREc32 ARE-luciferase reporter (MCF7-derived line), luminescence, 24 h; Potency, µM (highest dose often 46.1 µM), for the others: at the top dose activation, hits mostly activators; actives 0.31% (n = 410,000); AID 624171; note: potency is the fitted concentration of half-maximal effect; % of control where 0% means no effect; nearly all actives have a fitted effect of over 65% in size
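AREc32_Fluc, 1000 cells/well, OPTI-MEM + 5% FBS, o/n 37 deg C 5% CO2; 23 nL cpd by pin tool, 24 hr; Steady-Glo 30 min RT, luminescence.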
LDHA block – LDHA (human) enzyme inhibition. actives 0.15% (n = 480,000). purified LDHA, NADH/diaphorase-resazurin fluorescence; hits give low values. activity change, % (values are at about 110 or 230 µM). P00338; in the data active = activity change below about -30%; inconclusive = mostly about -25% to -30%;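 note: plate controls were DMSO wells for no effect and wells without enzyme for full effect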
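Human LDH5 at 2 nM final in Tris HCl pH 7.4 with 0.06 mM NADH and 0.2 mM pyruvate, reacted 5 minutes at room temperature. Remaining NADH coupled via diaphorase/resazurin; resorufin fluorescence read at 0 and 20 minutes, normalized to enzyme-free and DMSO wells.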
mIDH1 inhibitor – inhibitors of human mutant IDH1 R132H. O75874. IDH1-R132H enzyme, NADPH consumption, diaphorase/resazurin fluorescence. Potency, µM (highest dose often 76.6 µM), for inactives: at the highest dose activity change, negative = inhibition, most hits filed as inhibitors. actives 0.093% (n = 390,000). AID 602179; note: potency is the fitted concentration of half-maximal effect; % is set by controls: 0 for no effect and ±100 for the full control effect; nearly all actives have a fitted effect of over 65% in size
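IDH1-R132H (0.5 ug/mL dispensed) in pH 7.5 Tris buffer was preincubated 30 min with compound, then given a substrate mix of 0.016 mM NADPH and 2 mM alpha-KG for 80 min at room temperature; remaining NADPH was read by diaphorase/resazurin fluorescence.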
Active calls of the source: *; ! = a repeat was not active; [ ] = dose if it differs, or a comment. Unless noted, calls come from the whole dose curve; as a rule, active = well fitted curve in the direction sought with a large enough effect; inconclusive = small, poorly fitted or top-dose-only effect, or another doubt; inactive = no such curve, though single readings can be large; an effect the other way counts as inactive or inconclusive.

Results for CN(C)/C=C1\N=C(c2ccccc2)OC1=O ?
A549 viability: 0%; Nrf2 inh: 28%; ALOX12 inh: -2%; Nrf2 ARE act: 0%; LDHA block: -14; mIDH1 inhibitor: -7%

Results for CCn1c(COc2ccc(C)cc2)nnc1SCc1nc2ccccc2[nH]1 ?
A549 viability: -27%; Nrf2 inh: 18µM*; ALOX12 inh: -5%; Nrf2 ARE act: 3%; LDHA block: 2; mIDH1 inhibitor: 1%

Results for CC(=O)NC(Nc1cccc(C(F)(F)F)c1)C(Cl)(Cl)Cl (stereo not given) ?
ALOX12 inh: 15%; LDHA block: 1

What do the screens show for `CCOc1ccc(-c2noc(CCC(=O)O)n2)cc1`?
A549 viability: 5%; Nrf2 inh: 3.3µM*; ALOX12 inh: 467%; Nrf2 ARE act: -3%; LDHA block: -13; mIDH1 inhibitor: -7%

What do the screens show for `O=c1oc2ccccc2nc1/C=C(O)/C=C/c1ccc(F)cc1`?
A549 viability: -7%; Nrf2 inh: 11%; ALOX12 inh: inconclusive; Nrf2 ARE act: 18µM*; LDHA block: 9; mIDH1 inhibitor: 1%

Results for Clc1ccc2c(NCc3ccco3)ncnc2c1 ?
A549 viability: -14%; Nrf2 inh: inconclusive; ALOX12 inh: 74%; Nrf2 ARE act: inconclusive; LDHA block: -10; mIDH1 inhibitor: 4%

What do the screens show for `Cc1ccccc1NC(=O)Cn1c(C)cc2ccccc21`?
ALOX12 inh: 1%; LDHA block: -4

Results for CC(C)(C)OC(=O)N1CCC(c2cc(=O)n3[nH]cc(C(=O)NC4CCCC4)c3n2)CC1 ?
A549 viability: -15%; Nrf2 inh: -3%; ALOX12 inh: -16%; Nrf2 ARE act: 0%; LDHA block: -1; mIDH1 inhibitor: -31%

What do the screens show for `Cc1cc(O)c(NC(=O)c2ccco2)cc1C`?
A549 viability: 4%; Nrf2 inh: inconclusive; ALOX12 inh: inconclusive; Nrf2 ARE act: 13µM*; LDHA block: -2; mIDH1 inhibitor: 3%

What do the screens show for `COc1ccnc(N2CCN(CC3(O)CNCCOC3)CC2)n1` (stereo not given)?
ALOX12 inh: -20%

Results for CC(=O)Nc1ccc(CNC(=O)c2nccnc2N)cc1 ?
ALOX12 inh: inconclusive; LDHA block: 3

What do the screens show for `S=C(NCc1ccc2[nH]c3c(c2c1)CCCC3)Nc1ccccc1`?
A549 viability: -11%; Nrf2 inh: inconclusive; ALOX12 inh: 40µM*; Nrf2 ARE act: 3%; LDHA block: 0; mIDH1 inhibitor: 1%

How did C=CC[n+]1c(-c2ccc(OC)cc2)csc1NNC(=O)Nc1ccccc1 do in these assays?
A549 viability: -7%; Nrf2 inh: 15µM*; ALOX12 inh: inconclusive; Nrf2 ARE act: 4%; LDHA block: 7; mIDH1 inhibitor: 6%

How did COc1cccc(-c2cc3c(=O)n(CCNC(=O)c4cccc5[nH]ccc45)ccn3n2)c1 do in these assays?
ALOX12 inh: 14%

What do the screens show for `CCC(C)Sc1cc(-c2nc3ccc(C)cn3c2NCc2ccccc2)ccc1OC` (stereo not given)?
A549 viability: 16µM*; Nrf2 inh: 21µM*; ALOX12 inh: 27%; Nrf2 ARE act: -3%; LDHA block: 2; mIDH1 inhibitor: 16%

Results for CCOC(=O)C1CCN(c2ncnc3c2cnn3-c2ccc(Cl)cc2)CC1 ?
A549 viability: 0%; Nrf2 inh: 2.9µM*; ALOX12 inh: 6%; Nrf2 ARE act: -2%; LDHA block: 1; mIDH1 inhibitor: 1%

Results for CCS(=O)(=O)NCC1(COc2ccc(S(C)(=O)=O)cc2)C[C@@H](O)[C@@H](O)C1 (stereo not given in full) ?
ALOX12 inh: 13µM*

What do the screens show for `CC(=O)Nc1ccc(C(=O)COC(=O)c2nc3nc(C)cc(C)n3n2)cc1`?
A549 viability: -1%; Nrf2 inh: 2%; ALOX12 inh: 40µM*; Nrf2 ARE act: -1%; LDHA block: -1; mIDH1 inhibitor: -3%

How did Cc1c(O)nc(SC2CC(=O)N(c3ccccc3)C2=O)[nH]c1=O (stereo not given) do in these assays?
A549 viability: -5%; Nrf2 inh: -5%; ALOX12 inh: inconclusive; Nrf2 ARE act: 4%; LDHA block: -6; mIDH1 inhibitor: 3%

How did COc1ccc(C(=O)c2sc3nc(C)cc(-c4cccs4)c3c2N)cc1OC do in these assays?
A549 viability: 4%; Nrf2 inh: 10µM*; ALOX12 inh: -16%; Nrf2 ARE act: 0%; LDHA block: -4; mIDH1 inhibitor: -1%

Results for CC1CC2=C(NC(=S)NC2c2ccccc2F)/C(=C/c2ccccc2F)C1 (stereo not given) ?
A549 viability: 1%; Nrf2 inh: -25%; ALOX12 inh: 35µM*; Nrf2 ARE act: 0%; LDHA block: 0; mIDH1 inhibitor: 5%

Results for O=C1CC(O)=C(Br)O1 ?
ALOX12 inh: inconclusive; LDHA block: 20

What do the screens show for `CCOc1ccc(OCC)c(NC(=O)CN(c2ccc(C)cc2)S(=O)(=O)c2c(C)noc2C)c1`?
A549 viability: -8%; Nrf2 inh: -25%; ALOX12 inh: -23%; Nrf2 ARE act: -1%; LDHA block: 4; mIDH1 inhibitor: 1%

How did COC(=O)Cn1c(SCCOc2ccccc2Cl)nc2ccccc21 do in these assays?
A549 viability: -10%; Nrf2 inh: 23µM*; ALOX12 inh: -12%; Nrf2 ARE act: 3%; LDHA block: -1; mIDH1 inhibitor: -3%

Results for O=C(CN1C(=O)NC2(CCCC2)C1=O)Nc1cc(Cl)cc2cccnc12 ?
ALOX12 inh: inconclusive; LDHA block: 4

How did C/C(=N\NC(=S)Nc1ccccc1C)c1cc2ccccc2o1 do in these assays?
A549 viability: -9%; Nrf2 inh: -17%; ALOX12 inh: 20µM*; Nrf2 ARE act: 4%; LDHA block: -1; mIDH1 inhibitor: -1%

Results for COc1ccc(CNS(=O)(=O)c2ccc(-n3cnnn3)c(C)c2)cc1 ?
A549 viability: -1%; Nrf2 inh: -18%; ALOX12 inh: -20%; Nrf2 ARE act: 0%; LDHA block: -2; mIDH1 inhibitor: -11%
